Tests used:
Assay in all cases: PBM binding z-score (relative to random genomic background probes); higher = stronger binding; sequences stand for … in GC…GCGATTGACAGCGTAGAATGAAGG
[1] = test system: FXR:RXRa (NR concentration 270 nM, RXRa partner concentration 90 nM)
Outline: (§1)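 Regression normalization was applied to scanned fluorescence from custom Agilent 4×180K protein-binding microarrays. Before scanning, arrays were incubated 1 h with ligand-free nuclear receptor dimers, and binding was detected with antibodies against each partner (one per run). Binding z-scores use the random background probes as reference.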

[2] = test system: LXRa:RXRa (NR concentration 270 nM, RXRa partner concentration 90 nM)
Outline: as §1

[3] = test system: LXRa homodimer (NR concentration 270 nM)
Outline: as §1

[4] = test system: LXRb:RXRa (NR concentration 270 nM, RXRa partner concentration 90 nM)
Outline: as §1

[5] = test system: LXRb homodimer (NR concentration 270 nM)
Outline: as §1

[6] = test system: PPARa:RXRa (NR concentration 270 nM, RXRa partner concentration 90 nM)
Outline: as §1

[7] = test system: PPARg:RXRa (NR concentration 180 nM, RXRa partner concentration 90 nM)
Outline: as §1

[8] = test system: PPARg:RXRa 270nM:90nM, anti-RXR (NR concentration 270 nM, RXRa partner concentration 90 nM)
Outline: as §1

[9] = test system: PPARg:RXRa 30nM:10nM, anti-RXR (NR concentration 30 nM, RXRa partner concentration 10 nM)
Outline: as §1

[10] = test system: PPARg:RXRa 90nM:30nM, anti-RXR (NR concentration 90 nM, RXRa partner concentration 30 nM)
Outline: as §1

Sequence	PBM binding z-score [1]	PBM binding z-score [2]	PBM binding z-score [3]	PBM binding z-score [4]	PBM binding z-score [5]	PBM binding z-score [6]	PBM binding z-score [7]	PBM binding z-score [8]	PBM binding z-score [9]	PBM binding z-score [10]
GTTGCTAGGTCAACTGATGGTCAGCTAAAGCTCG	4.29	3.62	0.729	2.08	0.507	3.96	3.38	3.96	0.825	2.71
CCTACTGGGCCGCGAAAGGTCATTGATTCAGTGA	3.37	4.49	3.63	3.85	0.0149	4.35	1.94	3.69	0.701	2.76
AGAAGGAGGTTATACGTAGATCAGGGAAGAAAGT	1.61	1.45	0.366	1.43	0.303	2.43	1.33	1.28	0.492	0.986
CTCGAATGGTCGGTTGAGGTGAGTATACGGATAA	0.27	-0.395	-0.272	-0.377	-0.349	-0.259	-0.0607	-0.192	-0.213	-0.0856
ACTAGCAGGCCAAGGGTCACTCAGGATTAGTCCG	2.7	2.61	0.0255	2.69	-0.237	4.39	7.87	7.62	6.72	8.16
GTTCGGAGGACAAGGTCAGAGCTTTGTCCGTAGA	1.57	1.48	-0.204	0.904	-0.834	2.16	0.427	1.29	-0.266	0.514
GCGACTGGGGCAAAGTAGGTTACCATAAGGTTGG	0.147	0.172	-0.28	0.557	-0.493	2.29	2.59	3.18	0.758	2.3
CCTACTGGGCCACCAAAGGTCATTGATTCAGTGA	3.72	5.73	6.47	4.95	0.575	4.69	5	5.44	2.81	4.94
CGTCCAAGGTCAAAGGTGAGTGAAGAGATGACGG	7.3	5.66	0.771	4.65	1.11	6.66	8.58	7.77	5.88	7.38
CCTATTAGTTGACCATAAGGGCAACCGCAGCTCG	1.1	0.581	0.369	0.306	0.642	0.449	0.36	0.368	-0.191	0.0579
AATACAGGGCCACTAGGCCAGAGTAGGTACGAAT	-0.165	-0.349	-0.323	-0.572	-0.877	0.171	1.13	0.532	0.0485	0.00605
ATATGTAGGTTAAGGGTCATTCAGGTTGGTTCGC	5.11	5.05	3.62	4.41	1.4	6.68	11.5	9.78	10.3	11.1
TTACCAAGGTGAGCTGGGGTCGTTGATCCAACTC	0.996	0.819	-0.542	1.37	-0.609	2.37	0.431	1.19	-0.099	0.415
AATAGAGGGTCACTAGGCCAGAGTAGGTACGAAT	4.62	3.5	0.324	2.81	-0.0545	4.99	6.44	5.59	2.33	4.4
GCCACTGGGGCAAAGCAGGTTACCATAAGGTTGG	0.159	0.154	-0.633	-0.0213	-0.866	1.67	2.09	2.57	0.133	1.47
CCTCGGAGGACAGAAGTTCAGAGCTGTCCGCTTT	-0.0968	0.116	-0.259	-0.479	-0.948	-0.198	-0.643	-0.616	-1.24	-0.788
CCTAGCAGGCCATTCTGGGTCACTCAAGGCTTGA	2.69	4.53	0.0938	2.17	-0.726	2.61	0.687	1.16	-0.704	0.4
TCTGCTAGGTCAGTTGGTCAGCTAGCGAGCTGCC	0.851	0.628	-0.728	0.453	0.185	1.25	0.0409	1.64	1.21	1.31
AGAATGAGGTTATTAAGCTCAGGGAATTGCGGTC	1.57	1.14	-0.316	0.747	-0.299	2.6	0.995	1.26	-0.0679	0.636
CCTCGGAGGACAGATGGTCAGAGCTGTCCGCTTT	-0.143	-0.35	-0.187	-0.927	-0.896	-0.597	-0.644	-0.669	-1.17	-0.907
ATATGTAGGTTACAACCGGGTCATTCAGGCTATG	2.4	4.01	1.33	2.93	0.715	4.68	5.74	5.17	3.03	4.61
TAGCCTAGGTCATGGGCCAGTACACCACGCGAAC	4.77	3.08	0.269	2.41	0.439	4.05	3.9	3.76	1.09	2.8
CGTCCAAGGTCAAAAGTCAGTGAAGAGATGACGG	6.47	5.19	0.641	3.79	1.42	5.14	5.67	5.87	3.41	5
TCGAGTTGGTCACGGAGGTCACACACGACGGGTA	3.27	3.24	1.8	3.05	-0.188	3.87	3.18	3.36	1.82	2.63
